A short description of assay [1]: qHTS assay to identify small molecule antagonists of the sonic hedgehog signaling (Shh) pathway (AID 1259369; calls by dose curve; further: nearly all actives have a fitted effect of over 45% in size; further: potency means the concentration at half of the fitted maximal effect). In a few lines:
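Inhibition of Shh signalling is measured as reduced Gli1-response-element firefly luciferase output in an NIH/3T3-derived stable reporter clone stimulated with conditioned medium for 24hr.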
A general note: Quantitative high-throughput screening tests each substance at several concentrations.

A short description of assay [2]: qHTS assay to identify small molecule agonists of the androgen receptor (AR) signaling pathway in the presence of an antagonist - cell viability counter screen (AID 1259379).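 Further: MDA-kb2 human breast cancer cells carrying an MMTV luciferase reporter; series mostly up to about 92 µM; nearly all actives have a fitted effect of over 25% in size.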 Put shortly: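 Fluorescence from CellTiter-Fluor, added after 15 hr and read 1 hr later, gave cell viability. Cells were MDA-kb2 exposed to compounds (15 concentrations) in the presence of 3.0uM nilutamide at 37C, 0% CO2.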

The nature of assay [3]: qHTS assay to identify small molecule antagonists of the estrogen receptor beta (ER-beta) signaling pathway - cell viability counter screen (AID 1259382).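 Further: HEK293T cells carrying ER-beta-UAS-bla reporter stimulated with estradiol; series mostly up to about 92 µM; nearly all actives have a fitted effect of over 55% in size.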 Put shortly: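 Following a 6 hr plating period, HEK293T cells carrying a UAS-driven beta-lactamase reporter under ER-beta control received compounds and 1nM E2 (final). After 16 hr at 37C and 2 hr substrate loading, CellTiter-Glo luminescence indicated viability.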

The nature of assay [4]: qHTS assay to identify small molecule agonists or antagonists of the thyroid stimulating hormone receptor (TSHR) signaling pathway - wild type cell line counter screen (AID 1259384; calls by dose curve). In a few lines:
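Wild-type HEK293 cells were plated 18 h at 37 C/5% CO2, pin-dosed with compound plus Ro20-1724 medium, held 30 min at room temperature, then given cAMP-d2 and anti-cAMP-cryptate; fluorescence was read after 1 h. Fifteen concentrations, triplicate.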

A short description of assay [5]: qHTS assay to identify small molecule agonists of the estrogen receptor alpha (ER-alpha) signaling pathway in the presence of an antagonist - cell viability counter screen (AID 1259386).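 Further: series mostly up to about 92 µM; cells exposed to compounds for 22 h at 37 °C before the viability read; nearly all actives have a fitted effect of over 30% in size.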 Put shortly: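 Cells are starved of estrogens for 5 days in charcoal-stripped serum, seeded for 24hr and co-treated with ICI-182,780 (10.0nM final) and test compounds. After 22hr at 37C, viability is read as CellTiter-Fluor fluorescence.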

Assay [6] concerns the target Progesterone receptor (Homo sapiens) (UniProt P06401). The assay is described as follows: qHTS assay to identify small molecule antagonists of the progesterone receptor (PR) signaling pathway (AID 1346795; active means well fitted inhibition curve with a large enough effect in the signal ratio in the repeat runs, not every such curve was filed as active; the % refers to the signal ratio). In a few lines: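 In HEK293T cells bearing the PR-UAS-bla reporter, compound effects on promegestone-driven (1 nM) beta-lactamase expression are assessed after 16 hr using a fluorescent FRET substrate incubated 2 hr at room temperature.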

Assay [7] is described as follows: qHTS assay to identify small molecule antagonists of the progesterone receptor (PR) signaling pathway - cell viability counter screen (AID 1346798). Further: series mostly up to about 92 µM; nearly all actives have a fitted effect of over 50% in size. Put shortly:
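Following a 4 hr attachment, PR-UAS-bla HEK293T cells in charcoal-stripped FBS medium were exposed to compounds with R5020 for 16 hr; CellTiter-Glo was added and luminescence read after 30 min at room temperature.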

The nature of assay [8]: qHTS assay to identify small molecule agonists of the progesterone receptor (PR) signaling pathway - cell viability counter screen (AID 1346799; calls by dose curve; further: nearly all actives have a fitted effect of over 45% in size). In a few lines:
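Here, 3,000 PR-UAS-bla HEK293T cells per well were treated with compounds for 16 hr after a 6 hr preincubation at 37C and 5% CO2; cell viability is the CellTiter-Glo luminescence signal.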

Assay [9] is described as follows: qHTS assay to identify small molecule antagonists of the TGF-beta/Smad signaling pathway - cell viability counter screen (AID 1346824). Further: nearly all actives have a fitted effect of over 50% in size. In a few lines: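 SBE-bla HEK 293T cells were plated overnight at 37 C, then given compounds in DMSO plus TGF-beta1 (added as 0.25 ng/mL solution) for 5 hr. After the bla read, CellTiter-Glo was added to the same wells and luminescence read after 30 min at room temperature.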

Assay [10] in a line: qHTS assay to identify small molecule agonists of the TGF-beta/Smad signaling pathway - cell viability counter screen (AID 1346829). Further: top concentration of the series differs between compounds; nearly all actives have a fitted effect of over 45% in size. Put shortly:
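Luminescence from CellTiter-Glo, read after a 30 min room-temperature incubation, gives cell viability of SBE-bla HEK 293T cells treated 5 hr with compounds at 37 C.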

Assay [11] can be described thus: qHTS assay to identify small molecule agonists of the TGF-beta/Smad signaling pathway (AID 1346859; active means well fitted activation curve with a large enough effect in the signal ratio in the repeat runs, not every such curve was filed as active; the % refers to the signal ratio; further: series mostly up to about 77 µM). In a few lines:
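Each well held 4,000 SBE-bla HEK 293T cells incubated overnight before compound addition; 5 hr later the cleavable FRET substrate went on for 2 hr at room temperature, and fluorescence was read at two emissions.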

In assay [12] the target is Thyrotropin-releasing hormone receptor (Homo sapiens) (UniProt P34981). Briefly: qHTS assay to identify small molecule antagonists of the thyrotropin-releasing hormone receptor (TRHR) signaling pathway (AID 1346877; active means well fitted inhibition curve with a large enough effect in the repeat runs, not every such curve was filed as active; further: series mostly up to about 51 µM). Put shortly:
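Cells (TRHR-HEK293) are plated and kept 18 h at 37 °C/5% CO2. A calcium-sensitive dye is added for 2 h, compound follows for 5 min at room temperature, and TRH is then given at 1 nM final.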

Assay [13] in a line: qHTS assay to identify small molecule agonists of the estrogen receptor beta (ER-beta) signaling pathway - cell viability counter screen (AID 1259380). Further: nearly all actives have a fitted effect of over 30% in size. Further: potency means the concentration at half of the fitted maximal effect. In a few lines:
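Same-well viability counter screen. Cells: ER-beta-UAS-bla HEK293T, plated 6 hr before compound, in 2% charcoal-stripped FBS. Compound exposure 16 hr, 37C; viability by CellTiter-Glo luminescence after 30 min at room temperature.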

In assay [14] the target is Estrogen receptor (Homo sapiens) (UniProt P03372). The assay is described as follows: qHTS assay to identify small molecule agonists of the estrogen receptor alpha (ER-alpha) signaling pathway in the presence of an antagonist (AID 1259383; calls by dose curve; further: top concentration of the series differs between compounds; nearly all actives have a fitted effect of over 15% in size). In a few lines: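 Cells are hormone-deprived for 5 days (charcoal-stripped FBS, no phenol red), plated for 24hr, spiked with 10.0nM ICI-182,780, then dosed at 15 concentrations. After 22hr at 37C, ONE-Glo luminescence reports ERE-luciferase activity.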

For assay [15], the target named is Thyrotropin receptor (Homo sapiens) (UniProt P16473). Briefly: qHTS assay to identify small molecule antagonists of the thyroid stimulating hormone receptor (TSHR) signaling pathway (AID 1259385; calls by dose curve; further: nearly all actives have a fitted effect of over 20% in size). In a few lines: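 TSHR-HEK293 cells were plated and held 18 h at 37C/5% CO2, then given compound plus Ro20-1724 and stimulated with TSH at 1.5 ng/mL final. After 30 min at room temperature, cAMP was detected with cAMP-d2/anti-cAMP-cryptate (1 h) by fluorescence.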

The target in assay [16] is Progesterone receptor (Homo sapiens) (UniProt P06401). Briefly: qHTS assay to identify small molecule agonists of the progesterone receptor (PR) signaling pathway (AID 1346784; calls by dose curve; further: nearly all actives have a fitted effect of over 30% in size). In a few lines:
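Compounds were tested for PR agonism in HEK 293T cells bearing a beta-lactamase gene under UAS control. Treatment lasted 16 hr at 37C; signal came from fluorescence of a FRET substrate.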

For assay [17], the target named is Thyrotropin-releasing hormone receptor (Homo sapiens) (UniProt P34981). Briefly: qHTS assay to identify small molecule agonists of the thyrotropin-releasing hormone receptor (TRHR) signaling pathway (AID 1346891; calls by dose curve; further: series mostly up to about 58 µM). Put shortly: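 Screening of agonists relied on calcium signalling in HEK293 cells expressing human TRHR: dye loading 2 h at 37 °C preceded compound addition and a 3-min fluorescence time course.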

Unmarked numbers belong to inactive results. Results filed as inconclusive are left out. Active and inactive are the calls of the source. Unless noted, the call rests on the fitted dose curve; in most records, active means well fitted curve in the direction sought with a large enough effect in the repeat runs; inconclusive means weak or mixed curves; inactive means no such curve, though single readings can be large; an effect the other way counts as inactive or inconclusive.

Sequence of Progesterone receptor (Homo sapiens) (P06401 whole entry, looked up): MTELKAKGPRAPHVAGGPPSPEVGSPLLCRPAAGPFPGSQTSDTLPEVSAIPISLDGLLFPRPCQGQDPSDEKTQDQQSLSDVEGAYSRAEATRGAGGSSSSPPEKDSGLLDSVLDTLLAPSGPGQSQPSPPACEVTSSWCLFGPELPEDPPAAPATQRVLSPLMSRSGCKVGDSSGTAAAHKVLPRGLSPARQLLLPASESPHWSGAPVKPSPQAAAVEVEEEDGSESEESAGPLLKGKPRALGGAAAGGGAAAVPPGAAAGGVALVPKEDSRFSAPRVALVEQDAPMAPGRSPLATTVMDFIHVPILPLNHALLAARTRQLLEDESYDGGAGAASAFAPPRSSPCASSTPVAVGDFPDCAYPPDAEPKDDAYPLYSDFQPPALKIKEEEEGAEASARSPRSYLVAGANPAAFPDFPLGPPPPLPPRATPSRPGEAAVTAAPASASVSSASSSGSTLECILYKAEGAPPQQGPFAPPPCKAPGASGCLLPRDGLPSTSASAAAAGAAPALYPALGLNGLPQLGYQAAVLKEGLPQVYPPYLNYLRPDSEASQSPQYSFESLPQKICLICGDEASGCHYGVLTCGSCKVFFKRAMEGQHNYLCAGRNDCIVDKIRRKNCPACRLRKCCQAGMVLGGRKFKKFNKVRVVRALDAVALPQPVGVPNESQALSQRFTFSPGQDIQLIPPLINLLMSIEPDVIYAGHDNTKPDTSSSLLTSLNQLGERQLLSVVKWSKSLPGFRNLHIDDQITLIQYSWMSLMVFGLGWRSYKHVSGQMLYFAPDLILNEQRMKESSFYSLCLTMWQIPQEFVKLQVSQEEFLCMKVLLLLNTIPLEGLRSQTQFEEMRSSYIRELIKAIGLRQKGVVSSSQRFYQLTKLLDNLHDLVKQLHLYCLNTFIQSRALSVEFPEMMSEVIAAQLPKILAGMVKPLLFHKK
Sequence of Thyrotropin-releasing hormone receptor (Homo sapiens) (P34981 whole entry, looked up): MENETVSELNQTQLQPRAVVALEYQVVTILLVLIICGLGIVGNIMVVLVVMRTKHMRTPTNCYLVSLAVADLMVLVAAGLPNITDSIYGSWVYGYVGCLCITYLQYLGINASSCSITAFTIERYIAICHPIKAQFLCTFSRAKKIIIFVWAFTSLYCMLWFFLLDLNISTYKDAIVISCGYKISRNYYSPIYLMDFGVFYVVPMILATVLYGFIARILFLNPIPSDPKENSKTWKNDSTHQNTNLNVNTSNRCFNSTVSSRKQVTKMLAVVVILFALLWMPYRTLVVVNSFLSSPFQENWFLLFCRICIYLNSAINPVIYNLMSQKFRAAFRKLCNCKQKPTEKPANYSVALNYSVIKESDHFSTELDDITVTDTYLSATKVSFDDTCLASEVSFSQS
Sequence of Estrogen receptor (Homo sapiens) (P03372 whole entry, looked up): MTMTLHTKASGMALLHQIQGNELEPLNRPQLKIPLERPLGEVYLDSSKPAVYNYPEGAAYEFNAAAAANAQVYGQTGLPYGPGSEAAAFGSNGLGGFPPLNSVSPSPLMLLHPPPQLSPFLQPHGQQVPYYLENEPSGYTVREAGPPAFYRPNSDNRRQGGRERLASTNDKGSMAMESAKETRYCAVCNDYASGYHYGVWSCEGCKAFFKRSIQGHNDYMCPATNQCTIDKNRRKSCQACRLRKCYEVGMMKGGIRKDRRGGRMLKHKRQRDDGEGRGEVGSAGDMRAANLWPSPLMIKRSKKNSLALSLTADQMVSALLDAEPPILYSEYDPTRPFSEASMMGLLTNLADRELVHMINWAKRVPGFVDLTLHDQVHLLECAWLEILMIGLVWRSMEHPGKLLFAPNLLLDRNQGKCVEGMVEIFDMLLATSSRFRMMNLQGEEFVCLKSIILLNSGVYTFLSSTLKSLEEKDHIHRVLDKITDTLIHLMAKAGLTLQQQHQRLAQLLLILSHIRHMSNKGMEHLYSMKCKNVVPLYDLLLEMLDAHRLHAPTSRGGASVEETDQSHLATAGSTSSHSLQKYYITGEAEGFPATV
Sequence of Thyrotropin receptor (Homo sapiens) (P16473 whole entry, looked up): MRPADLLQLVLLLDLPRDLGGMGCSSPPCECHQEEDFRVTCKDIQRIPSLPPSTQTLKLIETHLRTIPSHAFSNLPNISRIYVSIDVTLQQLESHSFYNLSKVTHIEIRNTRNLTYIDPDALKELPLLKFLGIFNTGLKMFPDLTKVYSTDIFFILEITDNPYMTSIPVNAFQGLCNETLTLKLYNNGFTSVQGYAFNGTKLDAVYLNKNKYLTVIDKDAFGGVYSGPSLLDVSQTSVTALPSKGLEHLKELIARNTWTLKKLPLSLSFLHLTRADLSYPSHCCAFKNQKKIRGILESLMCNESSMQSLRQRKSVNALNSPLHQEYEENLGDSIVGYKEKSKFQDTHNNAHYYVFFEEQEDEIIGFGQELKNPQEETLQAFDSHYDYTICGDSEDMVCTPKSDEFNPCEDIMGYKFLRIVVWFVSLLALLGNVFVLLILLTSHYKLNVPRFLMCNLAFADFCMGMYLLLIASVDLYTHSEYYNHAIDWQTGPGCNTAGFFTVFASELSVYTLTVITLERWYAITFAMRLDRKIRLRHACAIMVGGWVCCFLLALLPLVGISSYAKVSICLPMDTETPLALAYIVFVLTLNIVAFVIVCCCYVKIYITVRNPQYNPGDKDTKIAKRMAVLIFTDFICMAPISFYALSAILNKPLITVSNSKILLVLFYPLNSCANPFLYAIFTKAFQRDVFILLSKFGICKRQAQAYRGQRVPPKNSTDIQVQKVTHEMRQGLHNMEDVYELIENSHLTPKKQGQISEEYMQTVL

With `CCC(=O)O[C@]1(C(=O)SCF)[C@H](C)C[C@H]2[C@@H]3C[C@H](F)C4=CC(=O)C=C[C@]4(C)[C@@]3(F)[C@@H](O)C[C@@]21C`, the Potency result in assay [1], in assay [2], in assay [5], in assay [6], in assay [7] and in assay [8] was “inactive” throughout. Further, the outcome in [3], in [4], in [9], in assay [10], in assay [11] and in [12] was inactive.

For `CCCCCCC`, the Potency entry in assay [1], in assay [2], in assay [13], in assay [14], in [15] and in [5] was “inactive” throughout. In addition, the Potency result in assay [16] and in assay [17] was “inactive” throughout. For the same compound, the compound was called inactive in assay [3], in [4], in assay [9], in assay [10], in [11] and in assay [12].

`C[C@]12CCC(=O)C=C1CC[C@@H]1[C@@H]2CC[C@@]2(C)[C@H]1CC[C@]2(O)C(=O)CO`: the Potency entry in assay [1], in assay [2], in assay [13], in assay [14], in [15] and in [5] was “inactive” throughout. Moreover, the Potency result in assay [7] is “inactive”. In addition, the outcome in [3], in [4], in assay [9], in assay [10], in assay [11] and in [12] was inactive.

For `CCCNC(C)(C)COC(=O)c1ccccc1`, the Potency entry in assay [1], in [2], in assay [13], in assay [14], in [15] and in assay [5] was “inactive” each time. The Potency result in [7] and in assay [8] was “inactive” each time. The compound was classed as inactive in assay [3], in [4], in [9], in assay [10], in assay [11] and in [12].

As for `CCN(CC)C(=O)N(CC)CC`, the Potency entry in assay [1], in assay [2], in assay [13], in assay [5], in assay [16] and in [6] was “inactive” throughout. In assay [8], the Potency entry is “inactive”. For the same compound, the compound was called inactive in assay [3], in assay [9], in assay [10] and in [11].

With `CC(C)C[C@H](NC(=O)OCC1c2ccccc2-c2ccccc21)C(=O)O`, the Potency result in assay [1], in assay [2], in assay [15], in assay [5], in assay [16] and in assay [7] was “inactive” each time. In addition, the Potency result in assay [8] was “inactive”. In addition, the Potency in assay [13] was 61.1 µM (active). Also, the outcome in assay [4], in [9] and in assay [10] was inactive.

Regarding `NC/C=C/C(=O)O`, the Potency result in assay [1], in assay [2], in assay [13], in [15], in assay [5] and in assay [6] was “inactive” throughout. Also, the Potency entry in assay [7], in assay [8] and in [17] was “inactive” each time. Besides, the result in [4], in assay [9], in assay [10], in [11] and in [12] was inactive.

Turning to `CC/C=C\CCOC(=O)C(C)C`, the Potency entry in assay [1], in assay [2], in assay [13], in assay [14], in assay [15] and in assay [5] was “inactive” throughout. Besides, the Potency entry in assay [6], in [7] and in [8] was “inactive” in each case. Further, the call in [4], in assay [9], in assay [10], in assay [11] and in assay [12] was inactive.

In the case of `CC(C)=CCCC(C)CCOC=O` (configuration not stated), the Potency in [1] is 34.4 µM (active). Further, the Potency entry in assay [2], in [15], in assay [5], in [16], in [6] and in [7] was “inactive” throughout. The Potency result in [8] and in assay [17] was “inactive” each time. Further, the outcome in [3], in assay [4], in [9], in [10], in assay [11] and in assay [12] was inactive.

`CCCN(CCC)C(=O)C(CCC(=O)O)NC(=O)c1ccccc1` (configuration not stated): the Potency entry in assay [1], in [2], in [13], in [5], in [16] and in assay [6] was “inactive” each time. Further, the Potency entry in [7], in [8] and in assay [17] was “inactive” throughout. Besides, the call in [3], in [9], in assay [10], in [11] and in assay [12] was inactive.

Source of the values: PubChem BioAssay (Tox21).
